# Source: PubChem BioAssay
# Rce1 inhib – yeast Rce1p protease inhibitors, primary screen, biochemical, fluorescence, cell-free homogeneous. CAAX prenyl protease 2 (Saccharomyces cerevisiae (strain ATCC 204508 / S288c)), Q03530. yeast membranes, quenched prenylated peptide cleavage fluorescence. calls only. actives 0.27% (n = 290,000). AID 2563, 2010;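 active = fall in fluorescence gain of 50% or more versus controls, with final raw signal at or below 3038400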
# Target sequence (Q03530 whole entry, looked up): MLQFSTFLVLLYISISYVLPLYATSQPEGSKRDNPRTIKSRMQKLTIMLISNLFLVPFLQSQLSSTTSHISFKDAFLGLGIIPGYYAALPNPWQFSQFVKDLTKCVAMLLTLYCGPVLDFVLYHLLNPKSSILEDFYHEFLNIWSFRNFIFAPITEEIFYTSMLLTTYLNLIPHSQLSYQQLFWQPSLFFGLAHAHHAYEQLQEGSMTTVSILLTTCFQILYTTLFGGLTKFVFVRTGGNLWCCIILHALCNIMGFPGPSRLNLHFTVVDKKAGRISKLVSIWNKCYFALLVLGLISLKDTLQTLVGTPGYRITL
# PfHsp90 yeast 2 – growth inhibition of PfHsp90-expressing yeast, primary screen, antimalarial PfHsp90 inhibitor project, S. cerevisiae, BacTiter-Glo luminescence, single point, set 2. BacTiter-Glo ATP, 48 h; yeast lacking PDR1 and PDR3 efflux regulators. inhibition, % at 9.4 µM. actives 0.32% (n = 310,000). AID 504621, 2011;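 active = every replicate shows inhibition above about 80%, whatever the replicate mean, limit read from the data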
# tim23-1 inh – growth inhibitors of tim23-1 mutant yeast, primary screen, luminescence, uHTS | actives 1.3% (n = 330,000) | AID 463212, 2010 | inhibition, % at 20 µM | S. cerevisiae tim23-1 growth, BacTiter-Glo luminescence, 24 h;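 active = growth inhibition of the mutant yeast at or above 50%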;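 note: temperature-sensitive mutant grown at 25 °C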
# tim10-1 inh – growth inhibitors of tim10-1 mutant yeast, primary screen, luminescence, uHTS; inhibition, % at 20 µM; S. cerevisiae tim10-1 ts strain growth, BacTiter-Glo, 24 h; actives 2.2% (n = 330,000);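 active = inhibition of at least 40%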;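 note: mutant grown at 25 °C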
# TIM10 inh – growth inhibitors of isogenic TIM10 control yeast, primary screen, counter-screen for tim10-1 yeast inhibitor project, luminescence, uHTS; S. cerevisiae TIM10 strain growth, BacTiter-Glo luminescence, 24 h; inhibition, % at 10 µM; actives 1.4% (n = 330,000);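 active = inhibition of 40% or more at the single tested concentration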;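 note: wild-type TIM10 isogenic control strain grown at permissive 25 °C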
# tim23-1 confirm – tim23-1 mutant yeast growth inhibitors, confirmation, luminescence, single concentration; shares compounds with tim23-1 inh; inhibition, % at 20 µM; S. cerevisiae tim23-1 growth, BacTiter-Glo luminescence, 24 h; AID 463218, 2010; actives 83% (n = 4,400);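 active = inhibition above about 39% in either of two replicate wells at 20 µM, limit read from the data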;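 note: temperature-sensitive tim23-1 mutant grown at 25 °C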
# Numbers stand for hits; 0 = inactive; - = not tested or not shown. This is a sample that favours compounds with a hit; in the whole collection about 3.7% have one here.
SMILES,Rce1 inhib,PfHsp90 yeast 2,tim23-1 inh,tim10-1 inh,TIM10 inh,tim23-1 confirm
c1ccc(-c2cn3c4c(sc3n2)CCCC4)cc1,0,0,55,0,0,60
COc1ccc2[nH]c(=O)c(-c3nnn(-c4ccc(Cl)c(Cl)c4)n3)cc2c1,0,-,0,0,0,-
CC(=O)NC(c1ccc(C)cc1)c1cc(Cl)c2cccnc2c1O (stereo not given),0,114.5,62.3,0,0,67.5
Cc1ccc(C2CC(c3cccs3)=NN2C(=O)CCl)cc1 (stereo not given),0,0,64.0,0,0,0
CC1CCN(C2(O)C(=O)Nc3ccc(Br)cc32)CC1 (stereo not given),0,-,0,0,0,-
N#CCC(=O)NNc1c([N+](=O)[O-])cc(C(F)(F)F)cc1[N+](=O)[O-],0,0,0,0,0,-
O=C(Nc1nccs1)c1ccc(Br)cc1,0,0,56,0,0,0
CCC1CCc2sc(C(=O)NCC3CCCO3)cc2C1 (stereo not given),-,0,51,0,0,0
COc1ccc2c(c1)-c1c(ssc1=S)C(C)(C)N2,0,0,53,0,0,47
Cc1cc(C)n(CCC(=O)N/N=C/c2c(O)ccc3ccccc23)n1,0,0,54,0,0,51
C/C(=C\C(=O)c1ccc(C)cc1)Nc1cccc(O)c1,0,0,51,0,0,0
Cc1cccc(NC(=O)c2cnc3ccccn3c2=O)c1,-,0,61,0,0,55
O=C1COc2ccc(C(=O)COC(=O)CNS(=O)(=O)c3cccc(F)c3)cc2N1,-,0,0,0,0,-
N#Cc1cccc(N=c2ssnc2Cl)c1,0,0,0,0,0,-
O=C(c1ccsc1)N1CCCC(N2CCN(c3cccc(Cl)c3)CC2)C1 (stereo not given),0,0,0,0,0,-
CC(=O)Nc1ccc(NC(=O)COC(=O)c2cc(S(=O)(=O)N(C)C)ccc2N2CCCC2)cc1,0,-,0,0,0,-
CCOC(=O)c1ccc(N2N=C(C)/C(=C/C=C/c3ccco3)C2=O)cc1,0,0,0,0,0,-
CCC1CCc2sc(C(=O)N(C)CC(=O)Nc3cccc(OC)c3)cc2C1 (stereo not given),-,0,51,0,0,41
N#Cc1c(N)nc2c(c1-c1ccccc1)CCCC2,0,-,0,0,0,-
COc1ccccc1NC(=S)NC(=O)CC(C)C,0,0,51,0,0,0
O=C1CN(c2ccc(F)cc2)C(=S)N1c1ccccc1,0,0,56.9,0,0,0
COc1ccc(NC(=O)CSCC(=O)Nc2ccc(S(=O)(=O)N3CCCCC3)cc2)cc1,0,0,0,0,0,-
Cc1ccc(-c2csc(NC(=O)c3ccccc3Cl)c2C(=O)O)cc1,0,0,64,0,0,0
COc1ccccc1C(=O)NC(=S)Nc1cccc2cc(O)ccc12,0,0,53.5,0,0,46.0
Cc1nc(-c2ccccc2)sc1C(N)=O,0,0,96,0,0,0
SMILES,Rce1 inhib,PfHsp90 yeast 2,tim23-1 inh,tim10-1 inh,TIM10 inh,tim23-1 confirm
c1ccc(CNc2nc(-c3ccccn3)nc3ccccc23)cc1,0,0,0,0,0,-
S=C(NCc1ccco1)N1CCN(c2nc(-c3ccccc3)cs2)CC1,0,-,0,0,0,-
CC(C)(C)SCCNS(=O)(=O)c1ccc(Cl)cc1,0,0,0,0,0,-
O=C1NC(c2cccc(Br)c2)=N/C1=C\c1ccco1,0,0,56.0,0,0,0
O=[N+]([O-])c1ccc2nc(Cl)nc(-c3ccccc3)c2c1,0,0,54,0,0,48
O=S(=O)(c1ccc(Cl)cc1)N1CCC(O)(CN2CCN(Cc3ccccc3)CC2)CC1,0,0,0,0,0,-
O=C(O)CN1C(=O)/C(=C\c2cc(Br)ccc2OCc2ccc(Cl)cc2Cl)SC1=S,0,0,52.8,0,0,56.0
Cc1cccn2c(=O)c(/C=C(\C#N)C(=O)NCc3ccco3)c(N3CCCCCC3)nc12,0,-,53.4,0,0,47.9
